Experimental findings from PubChem BioAssay (Tox21) are described below.

Inconclusive results are not listed. Some structures have more than one record in an assay (separate samples or runs), and their calls can disagree. Active and inactive are the calls of the source. Unless noted, calls follow the shape of the full dose curve.

Assay [1] in a line: Nuclear factor erythroid 2-related factor 2/antioxidant responsive element (Nrf2/ARE) small molecule agonists: qHTS cell viability counter screen in human keratinocytes (AID 1919968; active = well fitted curve in the direction sought with a large enough effect in the repeat runs; an effect the other way counts as inactive or inconclusive; also: nearly all actives have a fitted effect of over 55% in size). The gist of the method: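 In human HaCaT keratinocytes stably expressing an ARE-driven luciferase, compound exposure lasted 23 h at 37 C under 5% CO2. Viable cells are quantified with a protease-based fluorogenic reagent (CellTiter-Fluor) read 1 h after addition.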

Assay [2] can be described thus: Nuclear factor erythroid 2-related factor 2/antioxidant responsive element (Nrf2/ARE) small molecule agonists: luciferase reporter gene qHTS assay in human keratinocytes (AID 1919969; also: nearly all actives have a fitted effect of over 35% in size; also: potency is read from the fitted curve at half-maximal effect). (In general: Reporter assays use an easily measured gene product as a stand-in for the process of interest.)
Assay [3] addresses Gonadotropin-releasing hormone receptor (Homo sapiens) (UniProt P30968). Nature of the assay: Human gonadotropin-releasing hormone receptor (GnRHR) small molecule agonists, calcium flux assay in GnRHR-HEK293 cells (AID 1920063). Also: nearly all actives have a fitted effect of over 35% in size. A digest of the protocol: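 Intracellular calcium rise is the read-out: engineered human GnRHR HEK293 cells, dye-loaded, are exposed to DMSO-dissolved compounds and fluorescence at Ex/Em 480/540 is tracked for 3 min.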
A general note: A change in cytosolic calcium serves as a functional read-out for many receptors and channels.

The target in assay [4] is KiSS-1 receptor (Homo sapiens) (UniProt Q969F8). Nature of the assay: Human kisspeptin (KISS1R) small molecule agonists, calcium flux assay in KISS1R-HEK293 cells (AID 1920064; active = well fitted curve in the direction sought with a large enough effect in the repeat runs; an effect the other way counts as inactive or inconclusive). A digest of the protocol:
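Concentration-response testing used 15 concentrations in triplicate on human KISS1R-expressing HEK293 cells. Calcium-dependent fluorescence (Ex/Em 480/540) was followed kinetically for 3 min after compound transfer.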

A short description of assay [5]: G protein-coupled receptor (GPCR) small molecule agonists, calcium flux assay: HEK293 wild type cell line counter screen (AID 1920065). The gist of the method: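 Fluorescence intensity signals activation. After overnight (18 h) culture and a 1 h calcium dye load at 37 C, compounds are added by pin tool and the plate read at 480/540 nm for 3 min in 1 s steps.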
A short description of assay [6]: p53 small molecule agonists, cell-based qHTS assay with human liver microsomes (AID 1963577).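 Also: p53 response element beta-lactamase reporter cells with liver microsomes plus NADPH.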 The gist of the method: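 Reporter activation was measured by LiveBLAzer fluorescence intensity in p53RE-bla cells, which had been exposed to compounds for 16 h at 37 C alongside 0.5 mg/mL human liver microsomes and 0.5 mg/mL NADPH (final concentrations).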
(In general: Quantitative high-throughput screening tests each substance at several concentrations.)

The nature of assay [7]: p53 small molecule agonists, cell-based qHTS assay with human liver microsomes: qHTS cell viability counter screen (AID 1963579). Also: nearly all actives have a fitted effect of over 45% in size. A digest of the protocol: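 HLM-supplemented (0.5 mg/mL final) and NADPH-supplemented (0.5 mg/mL final) p53RE-bla cultures, 4,000 cells per well, were dosed with compounds in DMSO for 16 h at 37 C; luminescent ATP detection (CellTiter-Glo, 30 min, room temperature) quantified surviving cells.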

A short description of assay [8]: p53 small molecule agonists, cell-based qHTS assay with rat liver microsomes: qHTS cell viability counter screen (AID 1963580). Also: nearly all actives have a fitted effect of over 45% in size. The gist of the method: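 Cytotoxicity counter screen: intracellular ATP measured by CellTiter-Glo luminescence in the same wells as the beta-lactamase reporter read, on HCT-116 p53RE-bla cells exposed 16 h at 37 C to compounds with rat liver microsomes and NADPH, each 0.5 mg/mL final.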

Assay [9] in a line: p53 small molecule agonists, cell-based qHTS assay: qHTS cell viability counter screen (AID 1963581). Also: nearly all actives have a fitted effect of over 45% in size. The gist of the method:
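Luminescence from CellTiter-Glo, reflecting ATP content, serves as the cytotoxicity measure; it is taken after the 2 h reporter substrate step in HCT-116 p53RE-bla cells dosed for 16 h at 37 C.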

Assay [10] is described as follows: p53 small molecule agonists, cell-based qHTS assay (AID 1963582; active = well fitted activation curve with a large enough effect in the signal ratio in the repeat runs, not every such curve was filed as active; the % refers to the signal ratio). A digest of the protocol: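 After plating, p53RE-bla cells sat 5 h in the incubator; compounds or DMSO vehicle were pinned in; a 16 h incubation at 37 C followed; FRET substrate was added and, 2 h later at RT, fluorescence was measured.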
In assay [11] the target is 5-hydroxytryptamine receptor 2A (Homo sapiens) (UniProt P28223). Nature of the assay: 5-hydroxytryptamine receptor 2A (HTR2A) small molecule antagonists, cell-based qHTS assay (AID 1963586). Also: nearly all actives have a fitted effect of over 45% in size. The gist of the method:
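CHO cells stably expressing human HTR2A were plated for 18 h at 37 C, then loaded with calcium dye for 1 h. Compounds were preincubated 5 min at room temperature before DOI (4 nM solution) was added. Kinetic fluorescence was read for 3 min.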

Assay [12] has the same target. Nature of the assay: 5-hydroxytryptamine receptor 2A (HTR2A) small molecule agonists, cell-based qHTS assay (AID 1963587). Also: nearly all actives have a fitted effect of over 30% in size. The gist of the method: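 CHO cells stably expressing human HTR2A, plated 18 h, loaded with calcium dye 1 h at 37 C. Agonist mode: compounds added and intracellular calcium fluorescence recorded kinetically for 2 min at 1 sec intervals.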
For assay [13], the target named is Muscarinic acetylcholine receptor M1 (Homo sapiens) (UniProt P11229). Nature of the assay: Cholinergic receptor muscarinic 1 (CHRM1) small molecule antagonists, cell-based qHTS assay (AID 1963588). Also: nearly all actives have a fitted effect of over 40% in size. A digest of the protocol: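 Compounds were tested at 15 concentrations in three independent runs. Dye-loaded CHRM1-CHO cells were exposed 5 min at room temperature before stimulation by acetylcholine added at 50nM. Intracellular calcium was read kinetically on FDSS for 3 min.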
Sequence of Muscarinic acetylcholine receptor M1 (Homo sapiens) (P11229 whole entry, looked up): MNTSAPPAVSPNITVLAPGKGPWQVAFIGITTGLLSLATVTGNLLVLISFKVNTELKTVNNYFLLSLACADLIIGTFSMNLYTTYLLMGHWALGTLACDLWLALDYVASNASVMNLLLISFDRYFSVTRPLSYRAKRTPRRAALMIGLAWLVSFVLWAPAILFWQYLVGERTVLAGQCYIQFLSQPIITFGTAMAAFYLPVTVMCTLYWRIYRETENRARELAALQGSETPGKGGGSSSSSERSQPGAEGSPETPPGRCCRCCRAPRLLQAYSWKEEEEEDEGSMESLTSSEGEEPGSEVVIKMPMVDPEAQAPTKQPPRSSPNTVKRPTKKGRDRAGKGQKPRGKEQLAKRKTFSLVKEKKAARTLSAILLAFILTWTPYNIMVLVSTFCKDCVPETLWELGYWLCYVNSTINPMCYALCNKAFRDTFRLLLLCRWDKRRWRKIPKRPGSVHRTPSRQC

The nature of assay [14]: cAMP Responsive Elements (CRE) small molecule agonists, cell-based qHTS assay (AID 1963590). A digest of the protocol:
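Compound exposure lasted 3 h at 37 C/5% CO2 in CRE-bla HEK 293T cells grown in assay medium with 10% dialyzed FBS and 25 mM HEPES. Reporter signal came from LiveBLAzer B/G FRET substrate, 2 h, room temperature.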

A short description of assay [15]: cAMP Responsive Elements (CRE) small molecule antagonists, cell-based qHTS assay (AID 1963591; active = well fitted inhibition curve with a large enough effect in the signal ratio in the repeat runs, not every such curve was filed as active; the % refers to the signal ratio). A digest of the protocol: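 Stimulation used NKH477 at a final 0.25 uM for 3 h in compound-treated CRE-bla HEK293T cells, seeded 18 h beforehand. Reporter activity was measured with LiveBLAzer B/G FRET substrate after 2 h at room temperature.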
In assay [16] the target is Beta-2 adrenergic receptor (Homo sapiens) (UniProt P07550). Kind of assay: Adrenergic beta2 receptor (ADRB2) small molecule antagonists, cell-based qHTS assay (AID 1963592). Also: series mostly up to about 92 µM; nearly all actives have a fitted effect of over 50% in size. The gist of the method: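 Assay format: CHO-ADRB2 cells, 18-20hr seeding at 37C/5% CO2, then compound plus 1nM isoproterenol agonist mix for 0.5hr RT. Homogeneous time-resolved fluorescence cAMP detection after 1hr, expressed as 665/615 nm ratio.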
Sequence of Beta-2 adrenergic receptor (Homo sapiens) (P07550 whole entry, looked up): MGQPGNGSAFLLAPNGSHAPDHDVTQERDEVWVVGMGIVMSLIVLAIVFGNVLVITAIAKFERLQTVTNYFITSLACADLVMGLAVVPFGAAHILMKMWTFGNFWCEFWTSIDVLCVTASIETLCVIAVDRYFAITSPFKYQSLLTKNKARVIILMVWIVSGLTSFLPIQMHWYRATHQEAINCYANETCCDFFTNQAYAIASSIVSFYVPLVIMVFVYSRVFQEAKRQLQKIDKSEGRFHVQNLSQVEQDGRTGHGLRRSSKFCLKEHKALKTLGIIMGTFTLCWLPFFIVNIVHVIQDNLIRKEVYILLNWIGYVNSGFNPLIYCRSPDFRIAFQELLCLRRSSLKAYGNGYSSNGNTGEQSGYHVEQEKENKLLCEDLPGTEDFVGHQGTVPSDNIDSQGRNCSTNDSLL

Assay [17] concerns the target D(2) dopamine receptor (Homo sapiens) (UniProt P14416). Nature of the assay: Dopamine D2 receptor (DRD2) small molecule antagonists, cell-based qHTS assay (AID 1963595; active = well fitted inhibition curve with a large enough effect in the signal ratio in the repeat runs, with a control signal flat; the % refers to the signal ratio). The gist of the method:
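HTRF cAMP read-out at 665 and 620 nm emission (340 nm excitation). Antagonist mode: compounds were tested against 12 nM quinpirole in DRD2-HEK293 cells, with 200 nM NKH477 raising cAMP and 0.1 mM Ro20-1724 blocking its breakdown.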

For assay [18] the target is unchanged. Kind of assay: Dopamine D2 receptor (DRD2) small molecule agonists, cell-based qHTS assay (AID 1963594). Also: nearly all actives have a fitted effect of over 35% in size. The gist of the method:
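HEK293 cells stably expressing human DRD2, pre-treated with PDE inhibitor Ro20-1724 (0.1 mM final) and compound 10 min at room temperature, then stimulated with NKH477 (200nM […]) for 30 min. cAMP read by HTRF (665/620 nm).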

Assay [19] deals with Muscarinic acetylcholine receptor M1 (Homo sapiens) (UniProt P11229). Kind of assay: Cholinergic receptor muscarinic 1 (CHRM1) small molecule agonists, cell-based qHTS assay (AID 1963589). Also: nearly all actives have a fitted effect of over 35% in size. The gist of the method:
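Fluorescent calcium dye reports M1 activation in stably transfected CHO cells. Compounds, 15 concentrations, added after 1 h dye loading at 37 C; kinetic reading at 1 sec intervals.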
% is scaled to controls: 0 for no effect and ±100 for the full control effect.

Sequence of KiSS-1 receptor (Homo sapiens) (Q969F8 whole entry, looked up): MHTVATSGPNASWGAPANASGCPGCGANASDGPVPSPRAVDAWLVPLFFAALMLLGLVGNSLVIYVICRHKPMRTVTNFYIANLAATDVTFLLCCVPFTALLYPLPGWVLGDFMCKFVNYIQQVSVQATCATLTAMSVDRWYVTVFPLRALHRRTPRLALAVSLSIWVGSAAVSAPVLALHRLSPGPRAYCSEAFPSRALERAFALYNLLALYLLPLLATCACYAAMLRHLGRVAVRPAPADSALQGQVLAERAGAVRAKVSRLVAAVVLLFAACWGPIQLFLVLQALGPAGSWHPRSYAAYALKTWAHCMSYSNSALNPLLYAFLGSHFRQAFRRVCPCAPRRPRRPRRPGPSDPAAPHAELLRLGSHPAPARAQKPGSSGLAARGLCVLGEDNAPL
Sequence of 5-hydroxytryptamine receptor 2A (Homo sapiens) (P28223 whole entry, looked up): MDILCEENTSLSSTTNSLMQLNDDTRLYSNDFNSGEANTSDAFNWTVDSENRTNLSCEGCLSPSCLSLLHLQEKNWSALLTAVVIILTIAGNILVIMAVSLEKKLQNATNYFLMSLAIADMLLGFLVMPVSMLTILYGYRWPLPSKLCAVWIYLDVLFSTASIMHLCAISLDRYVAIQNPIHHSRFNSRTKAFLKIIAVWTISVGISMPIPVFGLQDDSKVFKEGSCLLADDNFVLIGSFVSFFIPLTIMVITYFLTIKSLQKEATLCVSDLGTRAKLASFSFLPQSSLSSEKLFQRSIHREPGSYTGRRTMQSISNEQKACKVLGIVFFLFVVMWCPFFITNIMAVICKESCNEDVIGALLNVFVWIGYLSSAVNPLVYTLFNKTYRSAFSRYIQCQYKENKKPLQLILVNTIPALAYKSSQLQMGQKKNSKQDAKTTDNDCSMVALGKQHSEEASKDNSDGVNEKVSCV
Sequence of D(2) dopamine receptor (Homo sapiens) (P14416 whole entry, looked up): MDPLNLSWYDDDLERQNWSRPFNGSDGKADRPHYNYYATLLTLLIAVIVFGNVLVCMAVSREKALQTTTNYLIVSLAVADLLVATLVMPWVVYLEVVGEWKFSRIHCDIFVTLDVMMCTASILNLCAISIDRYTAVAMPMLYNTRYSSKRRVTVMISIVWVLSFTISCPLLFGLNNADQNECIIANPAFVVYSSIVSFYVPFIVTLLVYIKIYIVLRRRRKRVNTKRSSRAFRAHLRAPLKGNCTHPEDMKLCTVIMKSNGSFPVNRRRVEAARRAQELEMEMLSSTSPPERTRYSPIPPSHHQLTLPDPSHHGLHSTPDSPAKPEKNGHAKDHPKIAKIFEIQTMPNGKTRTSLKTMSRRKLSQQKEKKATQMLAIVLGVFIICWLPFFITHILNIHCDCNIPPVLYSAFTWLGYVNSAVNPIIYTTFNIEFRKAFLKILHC
Sequence of Gonadotropin-releasing hormone receptor (Homo sapiens) (P30968 whole entry, looked up): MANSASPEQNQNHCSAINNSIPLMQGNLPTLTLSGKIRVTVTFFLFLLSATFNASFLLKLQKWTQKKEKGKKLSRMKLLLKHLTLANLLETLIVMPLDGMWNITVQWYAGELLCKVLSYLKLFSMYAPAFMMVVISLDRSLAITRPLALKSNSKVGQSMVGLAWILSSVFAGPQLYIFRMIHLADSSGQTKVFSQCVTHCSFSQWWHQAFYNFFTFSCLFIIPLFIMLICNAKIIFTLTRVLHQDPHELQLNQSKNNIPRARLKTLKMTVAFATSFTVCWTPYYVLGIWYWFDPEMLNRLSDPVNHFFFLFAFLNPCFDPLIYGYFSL

`CNC(=O)Oc1ccccc1OC(C)C`: the Potency entry in [1], in assay [2], in assay [3], in assay [4], in assay [5] and in assay [6] was “inactive” in each case. Besides, the Potency result in assay [7], in [8], in [9], in [10], in assay [11] and in assay [12] was “inactive” throughout. The Potency entry in assay [13], in [14], in assay [15], in assay [16] and in assay [17] was “inactive” throughout.

As to `C[C@H]1C(=O)O[C@@H]2CCN3CC=C(COC(=O)[C@](C)(O)[C@]1(C)O)[C@H]23`, the Potency result in [1], in assay [2], in [3], in [4], in [5] and in assay [6] was “inactive” each time. Moreover, the Potency result in assay [7], in assay [8], in [9], in assay [10], in assay [11] and in assay [12] was “inactive” each time. Moreover, the Potency result in assay [15], in assay [16], in assay [18] and in assay [17] was “inactive” throughout.

With `O=c1ccc(=O)[nH][nH]1`, the Potency result in assay [1], in assay [2], in [3], in assay [4], in assay [5] and in [6] was “inactive” throughout. Besides, the Potency result in assay [7], in [8], in assay [9], in [10], in assay [11] and in assay [12] was “inactive” in each case. Besides, the Potency result in assay [13], in assay [19], in assay [14], in assay [15], in assay [18] and in assay [17] was “inactive” throughout.

As to `Nc1nc(N)nc(Cl)n1`, the Potency entry in [1], in assay [2], in [3], in [4], in [5] and in assay [6] was “inactive” throughout. Besides, the Potency entry in assay [8], in assay [9], in assay [10], in [11], in [13] and in [19] was “inactive” each time. The Potency entry in assay [14], in [15], in assay [18] and in assay [17] was “inactive” each time.

Turning to `CCCCC(CC)COC(=O)c1c(Br)c(Br)c(Br)c(Br)c1C(=O)OCC(CC)CCCC` (stereo not given), the Potency result in assay [1], in assay [2], in [3], in assay [4], in [5] and in assay [6] was “inactive” each time. Moreover, the Potency entry in [7], in [8], in assay [9], in [10], in assay [11] and in [12] was “inactive” each time. Further, the Potency entry in [13], in assay [14], in assay [15], in assay [16] and in [17] was “inactive” throughout.

Consider `Brc1c(Br)c(Br)c(Br)c(Br)c1Br`, for which the activity change, negative = cytotoxicity was 1.17% [at 8.39 µM] (inactive) in assay [1], -1.65% [at 5.99 µM] (inactive) in assay [7], 2.93% [at 5.99 µM] (inactive) in assay [8] and -11.2% [at 5.99 µM] (inactive) in assay [9]. Moreover, in assay [2], the activity, positive = activation is 1.37% [at 8.39 µM] (inactive). In assay [3], the activity change was 0.959% [at 5.22 µM, stronger effect = higher value] (inactive). The activation is -5.73% [at 6.97 µM] (inactive) in assay [4]; 0.0498% [at 5.23 µM] (inactive) in assay [5]; 1.36% [at 5.99 µM] (inactive) in assay [6]; 2.53% [at 5.99 µM] (inactive) in assay [10]; -1.65% [at 7.02 µM] (inactive) in [12]; -0.148% [at 6.97 µM] (inactive) in assay [19]. Also, the activation was -0.136% [at 8.39 µM] (inactive) in [14] and -0.47% [at 8.39 µM] (inactive) in [18]. Besides, the activity, negative = inhibition was -11.3% [at 5.62 µM] (inactive) in assay [11] and 23.8% [at 5.58 µM] (inactive) in assay [13]. In addition, the activity change, negative = inhibition was -9.58% [at 8.39 µM] (inactive) in assay [16] and -0.734% [at 8.38 µM] (inactive) in assay [17].

Regarding `O=P(Oc1ccccc1)(Oc1ccccc1)Oc1ccccc1`, the Potency entry in assay [1], in assay [3], in assay [4], in assay [5], in [6] and in assay [7] was “inactive” throughout. Also, the Potency result in [8], in assay [9], in assay [12], in [13], in [19] and in [14] was “inactive” throughout. In addition, the Potency entry in assay [15], in assay [18] and in [17] was “inactive” each time. The Potency in assay [2] was 60.8 µM (active) and inactive.

`CN=C=O`: the Potency entry in [1], in assay [2], in assay [3], in [4], in assay [5] and in [6] was “inactive” each time. For the same molecule, the Potency entry in assay [8], in assay [9], in assay [10], in assay [11], in assay [12] and in assay [13] was “inactive” throughout. The Potency result in assay [19], in assay [14], in assay [15], in assay [18] and in assay [17] was “inactive” each time.
